An excerpt weighted towards active compounds, which were near 1.7% of everything screened.
IkB signaling: IkB Signaling | ABC-DLBCL IkBa-CBG/CBR dual luciferase ratio, 4 h; response scale: scaled: untreated 0%, proteasome inhibitor 100% | Potency, µM (highest dose often 57.1 µM) | hit rate 0.04% among 110,000; active = well fitted curve in the direction sought with a large enough effect in the signal ratio, not every such curve was filed as active; inconclusive = small, poorly fitted or top-dose-only effect, or a change in a side signal; the % refers to the signal ratio;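 note: the direction sought is a rising ratio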
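In this assay, an IκBα–CBG68 fusion accumulates when IKK-driven degradation is blocked; native CBR normalizes for cell number. OCI-Ly3 cells were treated 4 h with compound and doxycycline, then green and red light read after Chroma-Glo addition.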
Peg3 imprint: qHTS Assay for Compounds that Induce Erasure of Genomic Imprints; mouse ES Peg3-LacZ reporter, beta-gal luminescence, 40 h; hit rate 0.02% among 110,000; Potency, µM (titrated, usually from 60.7 µM), most hits filed as activators
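Gelatin-coated wells received 300 freshly trypsinized female ES cells with a Peg3LacZ-Neo reporter on the maternal allele, then incubated 40 hours at 37C. BetaGlo was added for 5 minutes at room temperature before a single luminescence read.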
p53ts 39C tox: qHTS Screen for Compounds that Selectively Target Cancer Cells with p53 Mutations: Cytotoxicity of p53ts Cells at the Nonpermissive Temperature; hit rate 1.5% among 130,000; Potency, µM (series often up to 46.1 µM), most hits filed as cytotoxic; H1299-p53A138V viability at 39C, ATP luminescence, 24 h; note: nearly all actives have a fitted effect of over 55% in size
p53ts 32C kill: qHTS Screen for Compounds that Selectively Target Cancer Cells with p53 Mutations: Cytotoxicity of p53ts Cells at the Permissive Temperature. H1299-p53A138V at 32C, ATP luminescence viability, 24 h. Potency, µM (highest dose often 46.1 µM), actives largely listed as cytotoxic. hit rate 0.93% among 130,000. AID 924, 2007; note: nearly all actives have a fitted effect of over 55% in size
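Viability by ATPlite luminescence after 24 h compound treatment (up to 46 uM) at the permissive 32C. Cells are H1299 carrying p53 A138V. Scale runs from DMSO basal to 100 uM tamoxifen as full kill; AC50 from Hill fits.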
Numbers stand for hits; n = inactive; u = inconclusive; x = no result given; ! = not active in a repeat; [ ] = another dose, or the depositor's remark. Unless noted, calls come from the whole dose curve; as a rule, active = well fitted curve in the direction sought with a large enough effect; inconclusive = small, poorly fitted or top-dose-only effect, or another doubt; inactive = no such curve, though single readings can be large; an effect the other way counts as inactive or inconclusive.

SMILES | IkB signaling | Peg3 imprint | p53ts 39C tox | p53ts 32C kill
COc1ccc2c(c1OC)C(=O)N(c1cccc(C)c1)C2 | n | n | 5µM | 7.9µM
O=c1c(=O)n(-c2cccc(Cl)c2)ccn1Cc1cccc(F)c1 | n | n[10.9 µM] | n | n
CSc1nc(Nc2ccc(C)cc2C)cc(-c2ccccc2)n1 | u | n[10.9 µM] | n | n
Cc1ccc(-c2nc(-c3ccccn3)no2)cc1Cl | u | n | 2.5µM | 2µM
c1ccc(CNc2nc3ccccc3[nH]2)cc1 | n | n | u | 10µM
CCOc1ccc(S(=O)(=O)Nc2cccc(-c3ccc(N4CCC(C)CC4)nn3)c2)cc1 | n | n[10.9 µM] | 10µM | 10µM
CCc1ccc(NC(=O)c2cc3ccccn3n2)cc1 | n | n[10.9 µM] | 3.16µM | 6.31µM
N#Cc1c(-n2ncnc2-c2cccc(Br)c2)sc2c1CCCCC2 | u | n[10.9 µM] | n | n
CCOc1ccccc1NC(=O)c1ccc2c(Cl)c3c(nc2c1)CCC3 | u | n[10.9 µM] | 4µM | u
Cc1cccc(CSc2ncc(Cl)c(C(=O)Nc3nc4ccc(F)cc4s3)n2)c1 | n | n[10.9 µM] | n | n
N=c1n(CCN2CCCCC2)c2ccccc2n1CC(O)COc1ccc(Cl)cc1Cl (centres undefined) | u | n[10.9 µM] | 3.2µM | 22µM
COc1ccc(NC(=O)CSc2nnc(NC(=O)Nc3ccc(OC)cc3)s2)cc1 | n | n[10.9 µM] | u | n
Cc1ccc(-c2nc(-c3ccccn3)no2)cc1 | x | x | 0.4µM | 0.5µM
COc1ccc(OCC(O)Cn2c(=N)n(CCN3CCCCC3)c3ccccc32)cc1 (centres undefined) | n | n | 13µM! | n
CCOC(=O)c1sc(N)c(C(=O)Nc2ccc(C)cc2C)c1C | x | x | n | n
O=C(COC(=O)c1cccs1)c1ccc2ccccc2c1 | x | x | n | n
COc1ccccc1OCC(O)Cn1c(=N)n(Cc2ccccc2)c2ccccc21 (centres undefined) | u | n | n | n
CCCCCn1c(=N)n(CC(O)COc2ccccc2OC)c2ccccc21 (centres undefined) | u | n | 20µM | u
N/C(=N\O)c1cn([C@@H]2O[C@@H](CO)[C@H](O)[C@@H]2O)c2ncnc(NO)c12 | n[11.4 µM] | n[10.9 µM] | 1µM | 2µM
CC(=O)[C@@H]1[C@H]2[C@@H](C(=O)[C@H]3OC[C@H]2O3)[C@@H]2C=Cc3ccccc3N12 | n[11.4 µM] | x | x | x
Cc1ccc(NC(=O)c2ccc3ccccc3n2)nc1 | u | n | u | 13µM
COc1ccccc1-c1cc(C(F)(F)F)nc(S(=O)(=O)CCCC(=O)Nc2ccc(F)c(Cl)c2)n1 | u | n[10.9 µM] | u | u
O=C(Nc1cccc(-c2nc3ccccc3[nH]2)c1)c1ccco1 | n | n | n | n
CCOc1ccccc1NC(=O)c1ccc2c(Cl)c3c(nc2c1)CCCC3 | u | u | n | n
CS(=O)(=O)c1ncc(Cl)c(C(=O)N2CCN(c3cccc(Cl)c3)CC2)n1 | u | n[10.9 µM] | 2.5µM | 13µM
SMILES | IkB signaling | Peg3 imprint | p53ts 39C tox | p53ts 32C kill
CCC(=O)n1nc(-c2ccco2)nc1SCc1ccccc1 | n | n | u | u
CCCC(=O)NC(c1cccs1)c1cc([N+](=O)[O-])c2cccnc2c1O (centres undefined) | x | x | n | x
Cn1cc(-c2cc3n(n2)CCC(=O)N3CCCC(=O)NCc2ccc(Cl)cc2)c2ccccc21 | n | n[10.9 µM] | 13µM | u
COCCn1c(=O)c(-c2cccs2)nc2cnc(N(C)C)nc21 | n[11.4 µM] | n | n | n
c1ccc(-c2noc(-c3ccco3)n2)nc1 | u | n | u | n
Cc1ccccc1-c1ncnn1-c1sc2c(c1C#N)CCCCC2 | u | n[10.9 µM] | 13µM | u
Fc1ccc([C@@H]2CCNC[C@H]2COc2ccc3c(c2)OCO3)cc1 | x | n | 12.6µM | u
COc1ccc(-c2cc([C@H](O)C3CCCCN3)c3ccccc3n2)cc1 (some centres undefined) | x | n[10.9 µM] | x | x
C=CCc1cccc(C2C(C)CCC3C(=O)N4C(CCC(C)C4c4cccc(CC=C)c4)C(=O)N32)c1 (centres undefined) | x | x | n[9.22 µM] | n[9.22 µM]
O=[N+]([O-])c1cc(Cc2cc([N+](=O)[O-])c3cccnc3c2O)c(O)c2ncccc12 | 5µM | n[10.9 µM] | n[9.22 µM] | n[9.22 µM]
Cc1cc(NCCCn2ccnc2)n2ncc(-c3ccccc3)c2n1 | n | n | 3.98µM | 3.16µM
c1ccc(-c2ccc(-c3nc(-c4ccccn4)no3)cc2)cc1 | u | n | 3.2µM | 1.6µM
CCc1ccc(NC(=O)Nc2ccccc2OCc2cc(=O)n3ccccc3n2)cc1 | u | n[10.9 µM] | 3.2µM | u

Compound activity from PubChem BioAssay.
